Assay results as given in PubChem BioAssay (NCATS).
Results filed as inconclusive are left out. Calls of active or inactive are those of the source. Calls follow the shape of the full dose curve.

Experiment: qHTS Assay for Lipid Storage Modulators (AID 1519); as to activity change, negative = inhibition: % is scaled to controls: 0 for no effect and ±100 for the full control effect
Details: Drosophila S3 cells, BODIPY lipid droplet/cell ratio, laser cytometry, cells loaded with oleic acid
Description: NIH Molecular Libraries Probe Production Centers Network [MLPCN]
NIH Chemical Genomics Center [NCGC]
Assay Submitter (PI): Beller, Mathias; Max-Planck-Institut fur Biophysikalische Chemie
NCGC Assay Overview: Storing lipids as a reservoir for energy or the anabolism of elementary metabolites is a common feature of probably all cells and is conserved from bacteria to humans. The universal cellular lipid storage organelle is the so-called lipid storage droplet (LD). Although ubiquitous, LDs share a simple structure composed of a hydrophobic core that harbors the storage lipids, which is shielded by a droplet-specific phospholipid monolayer to which proteins are attached. The current model of LD biogenesis involves an incorporation of the lipid core into the membrane leaflets of the endoplasmic reticulum (ER) followed by a subsequent budding-like maturation of a LD, which ultimately pinches off. Once released, LD volume can increase by localized lipogenesis or fusion of existing droplets. Storage lipids are re-mobilized enzymatically by lipase activity. Lipase regulation in the adipocyte is heavily studied and involves multiple components including catecholamine signaling, the LD-associated proteins Perilipin and comparative gene identification-58 (CGI-58) and at least two lipases named hormone sensitive lipase (HSL) and adipocyte triglyceride lipase (ATGL). LD regulation outside of the adipocyte is poorly understood and only few components are known. However, there is an urgent need to learn more about ectopic fat depots as mislocalized storage of lipids, for example in the liver or muscle, is an eminent health problem associated with insulin resistance or the metabolic syndrome. We developed a laser-scanning cytometer assay to enable 1,536-well screening and combined the results of the small molecules screen with an RNAi database based on lipid storage.
NCGC Assay Protocol Summary:
We dispensed 4 uL of cells at 1.25 x 10^6 cells/mL into LoBase Aurora COC 1,536-well plates (black walled, clear bottom) with a bottle-valve solenoid-based dispenser (Aurora) to obtain 5,000 cells/well. Triacsin C (Sigma-Aldrich T-4540), an inhibitor of long-chain fatty acyl CoA synthetase that blocks synthesis of triglycerides, was used as a positive control for lipid under-storage. A total of 23 nL of compound solution of different concentrations were transferred to the assay plates using a Kalypsys pin tool equipped with a 1,536-pin array containing 10-nL slotted pins (FP1S10, 0.457-mm diameter, 50.8 mm long; V&P Scientific). One microliter of oleic acid (400 uM) was added, and the plate was lidded with stainless steel rubber gasket lined lids containing pinholes. […] Fluorescence was detected by excitation of the fluorophores with a 488-nm laser on an Acumen Explorer (TTP Lab Tech). The total intensity in channel 1 (500-530 nm) reflected lipid droplet accumulation. […] The ratio of the total intensity in PMT channel 1 over total intensity of channel 3 was also calculated. Percent activity was computed relative to an internal control (100% inhibited lipid droplet deposition due to the presence of 20 uM Triacsin C), which was added to 32 wells/plate.

[1] = measured here: cell count channel max response
[2] = measured here: lipid channel max response

Row | SMILES | activity change, negative = inhibition (at 25.7 µM (top of the series)) | max response [1] | max response [2] | activity change, negative = inhibition (at 57.5 µM (top of the series))
1 | C[C@@]12CCC(=O)C=C1CC[C@H]1[C@H]3CC[C@](O)(C(=O)CO)[C@]3(C)CC(=O)[C@@H]12 | -1.59% (inactive) | -0.115% | -3.69% | –
2 | COc1c(O)cc2c(c1O)[C@@H]1O[C@@H](CO)[C@@H](O)[C@@H](O)[C@@H]1OC2=O | -2.39% (inactive) | -8.82% | -7.08% | –
3 | OC[C@H]1O[C@@H](n2cnc3c(NCc4ccco4)ncnc32)[C@H](O)[C@@H]1O | – | -12.6% | -19.8% | -9.06% (inactive)
4 | c1ccc(Nc2ncnc3ccc(-c4cccnc4)cc23)cc1 | – | -20.7% | -13.8% | 7.8% (inactive)
5 | N#Cc1ccc(CN2CCCC3(CCN(C(=O)c4cc(C(F)(F)F)cc(C(F)(F)F)c4)CC3)C2)cc1 | – | 18.7% | 26.7% | 1.75% (inactive)
6 | COc1ccc(-c2nc3cnc(N4CCNCC4)nc3n(C)c2=O)cc1 | – | 15.8% | 21.9% | 4.15% (inactive)
7 | CC(=O)OC1CCC23CC1(C)CCC2C(C)(C)CC3OC(C)=O (configuration not stated) | – | 3.38% | 6.37% | 2.71% (inactive)
8 | COc1ccccc1CN1CCC2(CCNCC2)CC1 | – | 1.08% | -0.266% | -2.64% (inactive)
9 | COc1cccc(Cn2c(=O)c(-c3cc(F)cc(F)c3)nc3cnc(N4CCNCC4)nc32)c1 | – | -15.6% | -28.1% | -13.2% (inactive)
10 | Cc1noc(C)c1C(=O)N1CCC[C@@]2(CCN(c3ccccn3)C2)C1 | – | 20% | 24.9% | -1.14% (inactive)
11 | COc1ccc(-c2nc3cnc(OC)nc3n(-c3ccc(OC)cc3)c2=O)cc1 | – | 29.3% | 4.55% | -15.7% (inactive)
12 | O=C(c1csnn1)N1CCC2(CC1)CN(c1ncccn1)C2 | – | -0.721% | 1.07% | 0.698% (inactive)
13 | CN1CCN(c2ncc3nc(-c4cccc(C#N)c4)c(=O)n(CCC#N)c3n2)CC1 | – | -1.32% | 1.31% | 4.89% (inactive)
14 | Cn1cccc1C(=O)N1CCC2(CCN(Cc3nccs3)CC2)CC1 | – | -3.13% | -0.688% | -0.0655% (inactive)
